In paper PMC7862700, “An all-to-all approach to the identification of sequence-specific readers for epigenetic DNA modifications on cytosine”:

Tests used:
Experiment in all cases: DAPPL (digital affinity profiling via proximity ligation, sequencing); 10 mM Tris-HCl pH 7.5, 50 mM NaCl, 1 mM DTT, 4% glycerol, room temperature, 30 min; GST-TFs on glutathione beads, 16-mer random dsDNA library, 0.1% formaldehyde crosslink after washing; high values mean tight binding
Conditions in all cases: protein: recombinant; tags: N-terminal GST; dsDNA, one strand shown
[1] = target: T1, ERF (Homo sapiens, UniProt P50548 1-548)
T1 sequence: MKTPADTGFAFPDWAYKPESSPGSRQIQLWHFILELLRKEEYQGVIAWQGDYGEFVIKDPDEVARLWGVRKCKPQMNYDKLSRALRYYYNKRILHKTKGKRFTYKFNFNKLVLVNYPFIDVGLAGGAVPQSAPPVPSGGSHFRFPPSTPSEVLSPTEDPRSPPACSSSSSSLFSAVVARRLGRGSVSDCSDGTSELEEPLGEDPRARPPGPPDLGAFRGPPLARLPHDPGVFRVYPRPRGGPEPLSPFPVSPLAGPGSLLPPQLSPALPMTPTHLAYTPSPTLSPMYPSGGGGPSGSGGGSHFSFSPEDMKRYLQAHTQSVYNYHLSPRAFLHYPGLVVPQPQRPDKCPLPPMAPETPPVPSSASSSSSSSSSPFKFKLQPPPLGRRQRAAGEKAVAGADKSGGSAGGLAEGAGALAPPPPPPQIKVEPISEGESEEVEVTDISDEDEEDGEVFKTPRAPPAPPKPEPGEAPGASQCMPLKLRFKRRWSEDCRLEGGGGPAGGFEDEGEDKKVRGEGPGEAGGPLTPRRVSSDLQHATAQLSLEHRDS
Outline: (§1)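 Binding signal is given per hexamer as its read frequency for a factor divided by its frequency in the tag-only sample. GST-fused human transcription factors were expressed in yeast, captured on glutathione beads, barcoded with DNA and pooled with that sample, then incubated with 200 nmole of a 16-mer random double-stranded DNA library in Tris/NaCl/DTT/glycerol buffer for 30 min at room temperature. The pools were then washed, crosslinked, proximity-ligated, amplified by PCR and sequenced on an Illumina NextSeq500.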

[2] = target: T2, ETV3L (Homo sapiens, UniProt Q6ZN32 1-361)
T2 sequence: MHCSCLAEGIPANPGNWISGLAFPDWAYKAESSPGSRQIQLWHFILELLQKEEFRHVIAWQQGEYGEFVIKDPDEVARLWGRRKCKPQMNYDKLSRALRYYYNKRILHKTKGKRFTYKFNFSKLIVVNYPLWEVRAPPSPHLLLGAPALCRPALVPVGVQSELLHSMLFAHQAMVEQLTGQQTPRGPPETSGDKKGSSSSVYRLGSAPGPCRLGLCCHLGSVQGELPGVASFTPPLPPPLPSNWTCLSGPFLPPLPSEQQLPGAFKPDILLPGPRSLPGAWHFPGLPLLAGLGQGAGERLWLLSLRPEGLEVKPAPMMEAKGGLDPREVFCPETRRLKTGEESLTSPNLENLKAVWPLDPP
Outline: as §1

[3] = target: T3, ETS2 (Homo sapiens, UniProt P15036 1-469)
T3 sequence: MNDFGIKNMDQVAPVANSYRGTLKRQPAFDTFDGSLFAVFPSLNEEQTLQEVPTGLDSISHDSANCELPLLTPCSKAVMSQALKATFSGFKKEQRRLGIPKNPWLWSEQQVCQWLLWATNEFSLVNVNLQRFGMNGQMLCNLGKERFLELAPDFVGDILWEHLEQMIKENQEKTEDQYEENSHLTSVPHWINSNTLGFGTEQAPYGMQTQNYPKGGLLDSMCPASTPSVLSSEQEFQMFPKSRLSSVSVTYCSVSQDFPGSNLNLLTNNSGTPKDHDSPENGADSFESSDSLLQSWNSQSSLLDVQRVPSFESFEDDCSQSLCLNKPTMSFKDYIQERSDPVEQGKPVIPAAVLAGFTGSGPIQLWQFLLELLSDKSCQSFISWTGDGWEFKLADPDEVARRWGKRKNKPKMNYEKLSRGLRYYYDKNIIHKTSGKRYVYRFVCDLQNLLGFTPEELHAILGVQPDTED
Outline: as §1

[4] = target: T4, SPDEF (Homo sapiens, UniProt O95238 1-335)
T4 sequence: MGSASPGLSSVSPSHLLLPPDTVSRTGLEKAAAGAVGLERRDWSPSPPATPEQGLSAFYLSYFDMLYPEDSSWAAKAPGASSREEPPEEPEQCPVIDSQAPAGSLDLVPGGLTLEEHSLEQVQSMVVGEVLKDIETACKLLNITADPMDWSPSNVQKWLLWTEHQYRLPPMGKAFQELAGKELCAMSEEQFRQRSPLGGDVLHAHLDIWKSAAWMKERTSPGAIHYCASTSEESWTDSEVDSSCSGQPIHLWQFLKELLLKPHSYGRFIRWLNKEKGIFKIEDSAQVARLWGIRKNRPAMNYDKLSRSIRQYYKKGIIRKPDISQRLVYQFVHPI
Outline: as §1

[5] = target: T5, ETV7 (Homo sapiens, UniProt Q9Y603 1-341)
T5 sequence: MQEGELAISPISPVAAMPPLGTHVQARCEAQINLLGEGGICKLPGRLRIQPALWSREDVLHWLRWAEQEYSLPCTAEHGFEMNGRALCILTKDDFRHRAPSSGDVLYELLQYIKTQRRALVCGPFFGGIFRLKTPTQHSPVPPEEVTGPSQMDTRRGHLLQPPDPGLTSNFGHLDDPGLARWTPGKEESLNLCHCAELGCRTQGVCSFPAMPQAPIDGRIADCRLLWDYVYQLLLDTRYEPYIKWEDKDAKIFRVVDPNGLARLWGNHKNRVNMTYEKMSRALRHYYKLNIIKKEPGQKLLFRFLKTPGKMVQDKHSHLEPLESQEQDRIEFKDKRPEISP
Outline: as §1

[6] = target: T6, ELF5 (Homo sapiens, UniProt Q9UKW6-2 1-255)
T6 sequence: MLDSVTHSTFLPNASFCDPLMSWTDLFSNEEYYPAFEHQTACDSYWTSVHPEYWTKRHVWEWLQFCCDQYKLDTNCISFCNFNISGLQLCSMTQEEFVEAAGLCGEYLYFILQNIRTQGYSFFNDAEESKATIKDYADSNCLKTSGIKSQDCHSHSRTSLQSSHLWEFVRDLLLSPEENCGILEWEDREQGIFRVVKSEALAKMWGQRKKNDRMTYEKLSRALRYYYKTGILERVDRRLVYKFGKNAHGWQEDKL
Outline: as §1

[7] = target: T7, ETV3 (Homo sapiens, UniProt P41162-2 1-143)
T7 sequence: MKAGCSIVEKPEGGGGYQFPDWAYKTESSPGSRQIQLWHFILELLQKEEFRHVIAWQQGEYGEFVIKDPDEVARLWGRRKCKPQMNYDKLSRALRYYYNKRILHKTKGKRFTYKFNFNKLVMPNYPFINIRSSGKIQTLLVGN
Outline: as §1

[8] = target: ETV6 (Homo sapiens, UniProt P41212 1-452)
Outline: as §1

Sequence of ETV6 (P41212 whole entry): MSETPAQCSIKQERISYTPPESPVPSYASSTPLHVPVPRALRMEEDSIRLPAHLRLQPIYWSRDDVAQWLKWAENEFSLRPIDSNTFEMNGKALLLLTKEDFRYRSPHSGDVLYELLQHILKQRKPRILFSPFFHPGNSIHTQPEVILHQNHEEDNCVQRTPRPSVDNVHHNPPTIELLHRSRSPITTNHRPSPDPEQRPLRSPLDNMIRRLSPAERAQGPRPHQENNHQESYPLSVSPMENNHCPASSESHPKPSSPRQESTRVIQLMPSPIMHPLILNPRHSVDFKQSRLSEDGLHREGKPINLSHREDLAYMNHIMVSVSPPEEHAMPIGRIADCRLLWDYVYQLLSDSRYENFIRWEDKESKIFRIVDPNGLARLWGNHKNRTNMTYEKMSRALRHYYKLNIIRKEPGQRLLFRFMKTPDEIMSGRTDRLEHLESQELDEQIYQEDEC

Sequence | binding signal [1] | binding signal [2] | binding signal [3] | binding signal [4] | binding signal [5] | binding signal [6] | binding signal [7] | binding signal [8]
TCTGCT | 1.52 fold enrichment (6-mer frequency, TF over GST control) | 1.28 fold enrichment (6-mer frequency, TF over GST control) | 1.29 fold enrichment (6-mer frequency, TF over GST control) | 1.21 fold enrichment (6-mer frequency, TF over GST control) | 1.14 fold enrichment (6-mer frequency, TF over GST control) | 1.2 fold enrichment (6-mer frequency, TF over GST control) | 1.32 fold enrichment (6-mer frequency, TF over GST control) | 1.18 fold enrichment (6-mer frequency, TF over GST control)
CCTTGG | 1.23 fold enrichment (6-mer frequency, TF over GST control) | 1.3 fold enrichment (6-mer frequency, TF over GST control) | 1.25 fold enrichment (6-mer frequency, TF over GST control) | 1.25 fold enrichment (6-mer frequency, TF over GST control) | 1.22 fold enrichment (6-mer frequency, TF over GST control) | 1.26 fold enrichment (6-mer frequency, TF over GST control) | 1.12 fold enrichment (6-mer frequency, TF over GST control) | 1.24 fold enrichment (6-mer frequency, TF over GST control)
CTGTCT | 1.37 fold enrichment (6-mer frequency, TF over GST control) | 1.37 fold enrichment (6-mer frequency, TF over GST control) | 1.4 fold enrichment (6-mer frequency, TF over GST control) | 1.44 fold enrichment (6-mer frequency, TF over GST control) | 1.53 fold enrichment (6-mer frequency, TF over GST control) | 1.28 fold enrichment (6-mer frequency, TF over GST control) | 1.45 fold enrichment (6-mer frequency, TF over GST control) | 1.32 fold enrichment (6-mer frequency, TF over GST control)
GCTACT | 1.52 fold enrichment (6-mer frequency, TF over GST control) | 1.2 fold enrichment (6-mer frequency, TF over GST control) | 1.39 fold enrichment (6-mer frequency, TF over GST control) | 1.27 fold enrichment (6-mer frequency, TF over GST control) | 1.33 fold enrichment (6-mer frequency, TF over GST control) | 1.2 fold enrichment (6-mer frequency, TF over GST control) | 1.19 fold enrichment (6-mer frequency, TF over GST control) | 1.38 fold enrichment (6-mer frequency, TF over GST control)
ACAATA | 1.21 fold enrichment (6-mer frequency, TF over GST control) | 1.14 fold enrichment (6-mer frequency, TF over GST control) | 1.15 fold enrichment (6-mer frequency, TF over GST control) | 1.15 fold enrichment (6-mer frequency, TF over GST control) | 1.07 fold enrichment (6-mer frequency, TF over GST control) | 1.09 fold enrichment (6-mer frequency, TF over GST control) | 1.21 fold enrichment (6-mer frequency, TF over GST control) | 1.18 fold enrichment (6-mer frequency, TF over GST control)
ACTAAA | 1.27 fold enrichment (6-mer frequency, TF over GST control) | 1.32 fold enrichment (6-mer frequency, TF over GST control) | 1.3 fold enrichment (6-mer frequency, TF over GST control) | 1.25 fold enrichment (6-mer frequency, TF over GST control) | 1.24 fold enrichment (6-mer frequency, TF over GST control) | 1.28 fold enrichment (6-mer frequency, TF over GST control) | 1.21 fold enrichment (6-mer frequency, TF over GST control) | 1.28 fold enrichment (6-mer frequency, TF over GST control)
ATAAAA | 1.13 fold enrichment (6-mer frequency, TF over GST control) | 1.15 fold enrichment (6-mer frequency, TF over GST control) | 1.17 fold enrichment (6-mer frequency, TF over GST control) | 1.12 fold enrichment (6-mer frequency, TF over GST control) | 1.1 fold enrichment (6-mer frequency, TF over GST control) | 1.11 fold enrichment (6-mer frequency, TF over GST control) | 1.15 fold enrichment (6-mer frequency, TF over GST control) | 1.16 fold enrichment (6-mer frequency, TF over GST control)
AATCCC | 1.44 fold enrichment (6-mer frequency, TF over GST control) | 1.29 fold enrichment (6-mer frequency, TF over GST control) | 1.25 fold enrichment (6-mer frequency, TF over GST control) | 1.36 fold enrichment (6-mer frequency, TF over GST control) | 1.23 fold enrichment (6-mer frequency, TF over GST control) | 1.4 fold enrichment (6-mer frequency, TF over GST control) | 1.26 fold enrichment (6-mer frequency, TF over GST control) | 1.42 fold enrichment (6-mer frequency, TF over GST control)
